# The campaign covered roughly 320,000 compounds. About 2,200 (0.69%) were called active. The full list was thinned out, with actives kept by preference. A number with no mark means an inactive call. No stated cut-off is given here; in the data, active means inhibition above about 43%; inactive means the rest.
# Biological target: Prolyl endopeptidase-like (Homo sapiens) (UniProt Q4J6C6)
# Assay: human PREPL activity-probe blockers – biochemical, fluorescence polarization, primary screen (AID 2751);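 further: 0% = enzyme with DMSO and 100% = wells lacking enzyme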
# Conditions: recombinant PREPL, fluorescence polarization activity-based probe; at 5.96 µM; active compounds read high
# Sequence of Prolyl endopeptidase-like (Homo sapiens) (Q4J6C6 whole entry, looked up): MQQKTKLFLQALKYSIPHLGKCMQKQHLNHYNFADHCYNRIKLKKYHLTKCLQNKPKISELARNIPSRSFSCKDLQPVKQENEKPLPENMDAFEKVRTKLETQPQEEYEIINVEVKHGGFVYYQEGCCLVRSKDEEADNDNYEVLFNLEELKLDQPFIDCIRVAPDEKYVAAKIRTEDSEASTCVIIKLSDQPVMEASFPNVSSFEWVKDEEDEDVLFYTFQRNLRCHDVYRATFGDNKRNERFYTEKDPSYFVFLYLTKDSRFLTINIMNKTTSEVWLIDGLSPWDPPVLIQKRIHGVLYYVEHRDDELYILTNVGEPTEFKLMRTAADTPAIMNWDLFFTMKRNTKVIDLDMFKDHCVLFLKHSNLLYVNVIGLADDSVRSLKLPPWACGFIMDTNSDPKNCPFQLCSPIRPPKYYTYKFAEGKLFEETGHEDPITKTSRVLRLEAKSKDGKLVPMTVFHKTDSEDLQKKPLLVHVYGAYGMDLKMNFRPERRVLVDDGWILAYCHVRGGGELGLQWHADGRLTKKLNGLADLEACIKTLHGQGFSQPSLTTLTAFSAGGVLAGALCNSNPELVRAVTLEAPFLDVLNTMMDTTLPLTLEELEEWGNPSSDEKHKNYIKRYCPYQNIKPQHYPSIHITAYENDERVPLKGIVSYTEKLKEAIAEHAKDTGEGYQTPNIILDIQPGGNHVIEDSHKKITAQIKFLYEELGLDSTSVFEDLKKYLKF
row,SMILES,inhibition
1,COC(=O)C1CCN(C(=O)c2cc(=O)[nH]c3ccccc23)CC1,-5.95%
2,NC(=O)COc1ccc(/C=N/NC(=O)C2CCCN2S(=O)(=O)c2ccc(Cl)cc2)cc1 (stereo not given),11%
3,O=C(OCC(=O)N1CCc2ccccc21)c1ccc([N+](=O)[O-])cc1,18%
4,CCN(C[C@H]1N[C@@](CC)(C(=O)OC)[C@H]2C(=O)N(Cc3ccccc3)C(=O)[C@@H]12)S(=O)(=O)c1ccccc1,16.9%
5,O=C1N[C@H](Cc2c[nH]c3ccccc23)COC(=O)[C@H](Cc2ccc(F)cc2)C/C=C\C[C@H]1CC(=O)N(CCO)Cc1ccccc1,45.9% (active)
6,Cc1ccc(CN(CC(=O)NCC2CCCO2)S(=O)(=O)c2ccc(C)cc2)cc1 (stereo not given),-1.14%
7,C=Cn1cc[n+](CC(=O)c2ccc(OC)c(OC)c2)c1,19.9%
8,Nc1ccc(C(=O)Nc2ccccc2N)cc1,-1.77%
9,C[C@H](NC(=O)c1ccccc1Cl)C(=O)OCC(=O)N1CCN(c2ccccc2)CC1,13.3%
10,CCC(=C/c1sc2ccc3ccccc3c2[n+]1C)/C=C1\Sc2ccc3ccccc3c2N1C,90.7% (active)
11,CCOC(=O)c1ccc(N/C(=N/S(=O)(=O)c2ccccc2)c2ccccc2)cc1,-3.53%
12,O=C(N/N=C/c1cccnc1)c1cc2ccccc2cc1O,63.4% (active)
13,COc1ccc(OC)c(CN2CCN(C(=O)CNC(=O)c3cc(C)cc(C)c3)CC2)c1,5.26%
14,O=C(Nc1ccc(F)cc1)N1CCN(c2ccc(F)cc2)CC1,15.1%
15,CCCC(CCC(=O)OC)(C(=O)OCC)c1csc(N)n1 (stereo not given),2.3%
16,COc1ccc2cc1Oc1ccc(cc1)C[C@H]1c3cc(c(OC)cc3CCN1C)Oc1c(O)c(OC)cc3c1[C@H](C2)N(C)CC3,59% (active)
17,COc1cccc(NC(=O)CN2CCN(CC(=O)Nc3ccccc3Cl)CC2)c1,-3.67%
18,CC(OC(=O)/C=C/c1ccccc1)C(=O)NC1CCCCC1C (stereo not given),-7.55%
19,C#CCOCCOCCOCCNc1nc(N2CCN(C(=O)CCCCCCCCCCNC(=O)[C@H](CCCCN)n3cc(C)nn3)CC2)nc(N2CCN(C(=O)CCCCCCCCCCNC(=O)[C@H](CO)n3cc(CCCSC)nn3)CC2)n1,35.2%
20,O=C(c1ccco1)N1CCN(C(=O)C2CCCN(S(=O)(=O)c3cccc4nsnc34)C2)CC1 (stereo not given),-5.71%
21,C=CCN1C(=O)C(Cc2ccc(OCC)cc2)SC1=Nc1ccc(C(=O)O)cc1 (stereo not given),-7.27%
22,CCc1ccc(/C=C2\SC(N3CCOCC3)=NC2=O)cc1,19.1%
23,Cn1cnc(S(=O)(=O)Nc2ccc3c(c2)OCCO3)c1,-9.35%

row,SMILES,inhibition
1,O=C1c2ccccc2C(=O)c2c1cccc2N1CCN(C/C=C/c2ccccc2)CC1,87.2% (active)
2,CCCCN1C(N)=NC[C@@H]1Cc1ccccc1,17.4%
3,O=C(Nc1ccc([N+](=O)[O-])cc1)C1CC12CCC2 (stereo not given),1.87%
4,C[C@@H](CN1CCC[C@H]1CN1C(N)=NC[C@@H]1Cc1ccccc1)N1C[C@@H](Cc2ccccc2)N(CCCC2CCCC2)C1=N,54.6% (active)
5,C[N+](C)(CCCCCC[N+](C)(C)CCCN1C(=O)c2cccc3cccc(c23)C1=O)CCCN1C(=O)c2cccc3cccc(c23)C1=O,47.7% (active)
6,CCc1ccc(S(=O)(=O)Nc2ccc(C)c(NS(C)(=O)=O)c2)cc1,-2.02%
7,CCCn1c(SCC(=O)Nc2ccc(C)c(S(=O)(=O)N3CCOCC3)c2)n[nH]c1=O,3.91%
8,COc1ccccc1-c1n[nH]c2c1[C@H](C)CC[C@H]2C(C)C,-22.4%
9,Cc1cc(OC(C)C(=O)NC2CC(C)(C)NC(C)(C)C2)c2c(C)cc(=O)oc2c1 (stereo not given),2.31%
10,Cn1c(CCN2CCCCCC2)nc2cc(NC(=O)Nc3ccccc3)ccc21,53% (active)
11,COC(CNC(=O)Cn1ncc2ccsc2c1=O)OC,6.98%
12,CN(C)c1ccc(C(CNC(=O)c2ccc(F)cc2)c2c[nH]c3ccccc23)cc1 (stereo not given),55.9% (active)
13,O=C(OCc1nc2ccccc2[nH]1)C1CCCCC1,10.5%
14,CC1CCN(C(=O)c2ccc(CSc3ccc(Cl)cc3)cc2)CC1,18.7%
15,COc1cccc2c1OCC(C(=O)NCc1ccc(Cl)cc1Cl)=C2,-4.06%
16,CN(CCc1ccccn1)C1CCCN(S(=O)(=O)c2ccccc2Cl)C1 (stereo not given),-0.19%
17,O=C(OCC1OC(Oc2ccc(O)cc2)C(O)C(O)C1O)c1ccccc1 (stereo not given),9.62%
18,O=C(Nc1ccc(Cl)cc1)N1CCc2[nH]c3ccccc3c2C1,14.6%
19,Cc1ccsc1/C=C1\SC(N2CCOCC2)=NC1=O,5.64%
20,C=CC(=O)OCCOCCOCCOCCOC(=O)C=C,-0.81%
21,Nc1ccc(-c2nnc(-c3ccccc3)o2)cc1,2.86%
22,Cc1ccc(S(=O)(=O)C2C(=O)NC3(C)CC2c2ccccc2O3)cc1 (stereo not given),-1.08%
23,O=C(OCC(=O)N1CCN(c2ccccc2)CC1)c1ccc([N+](=O)[O-])s1,54.8% (active)

row,SMILES,inhibition
1,CNC[C@H]1Oc2c(NC(=O)C3CCCCC3)cccc2C(=O)N([C@H](C)CO)C[C@@H]1C,1.75%
2,CCN1C(=O)c2cccc3c(S(=O)(=O)Nc4ccccc4O)ccc1c23,4.31%
3,CC(C)(C)C(=O)N1CCC[C@@]1(CO)C(=O)O,6.21%
4,C#CCOCCOCCOCCNc1nc(N2CCN(C(=O)CCCCCCCCCCNC(=O)Cn3cc(CCCCCN)nn3)CC2)nc(N2CCN(C(=O)CCCCCCCCCCNC(=O)[C@H](CO)n3cc(CCCSC)nn3)CC2)n1,75.8% (active)
5,CCN(CC)c1ccc2cc(C(N)=O)/c(=N\NC(=O)c3ccncc3)oc2c1,48.4% (active)
6,Nc1ccc(Nc2ccccc2)cc1,94.7% (active)
7,CC(=O)c1cc(NC(=O)c2ccccc2)c(=O)oc1/C=C/N(C)C,0.73%
8,NC(=O)c1cc2ccccc2o/c1=N/NC(=O)c1cccc(F)c1,11.6%
9,CCn1nc(C)cc1C(=O)N1CCCC(C(=O)c2cccc(OC)c2)C1 (stereo not given),-1.89%
10,COC(=O)COc1ccc(S(=O)(=O)Nc2ccc(NC(C)=O)cc2)cc1,3.49%
11,CC1CCN(C(=O)c2ccc3c(c2)NC(=O)CN3)CC1,57.5% (active)
12,CC(=O)Nc1ccc(NC(=O)C(C)OC(=O)C2CC(=O)N(CCc3ccccc3)C2)cc1 (stereo not given),12.3%
13,O=S(=O)(NCC1CC1)c1ccc(F)c(Cl)c1,-5.91%
14,CCc1cc(=O)oc2cc(C)cc(OCC(=O)N3CCC[C@@H]3C(=O)O)c12,-4.62%
15,CCNc1c(NS(=O)(=O)c2ccc(C3CCCCC3)cc2)c(=O)oc2ccccc12,10.3%
16,CC1CCN(C2=NC(=O)/C(=C/c3ccc(O)cc3)S2)CC1,12.1%
17,CC(=O)Nc1ccc(S(=O)(=O)Nc2ccc(N3CCOCC3)c(F)c2)cc1,13.1%
18,N#C/C(=C/c1ccc(N2CCCCC2)o1)C(=O)NCCc1c[nH]c2ccccc12,80.7% (active)
19,COc1ccc(-c2cc(C(=O)Nc3ccccc3O)c3ccccc3n2)cc1,15.1%
20,COc1ccc(C(=O)COC(=O)c2ccc([N+](=O)[O-])s2)cc1OC,34.6%
21,COc1ccc(Cl)cc1NC(=O)CN1CCN(C(=O)N2CCOCC2)CC1,-6.54%
22,Cc1cccnc1NC(=O)c1cccc(S(=O)(=O)N2CCN(c3ccc(F)cc3)CC2)c1,-7.81%
23,O=S(=O)(O)Oc1c[nH]c2ccccc12,44.5% (active)

row,SMILES,inhibition
1,O=C(CN1CCN(c2ccc(F)cc2)CC1)Nc1ccccc1,9.77%
2,Cc1ccc(OCC(=O)Nc2ccc(N3CCN(C(=O)c4ccco4)CC3)cc2)c(C)c1,55% (active)
3,COC(=O)[C@]1(Cc2ccccc2)N[C@H](CN(C)S(=O)(=O)c2ccc(OC(F)(F)F)cc2)[C@@H]2C(=O)N(Cc3ccccc3)C(=O)[C@@H]21,8.99%
4,O=C(C1Cc2ccccc2CN1C(=O)c1ccco1)N1CCN(c2ccccc2)CC1 (stereo not given),12.9%
5,CCC(=O)N1CCN(c2ccccc2NC(=O)COc2cccc(C)c2C)CC1,12.6%
6,O=C(NNc1c2ccccc2nc2ccccc12)c1cc2ccccc2cc1O,68.7% (active)
7,Cc1cc(C(=O)NCCc2ccc(Cl)cc2)c(C)o1,6.11%
8,O=C(C1CCCN(S(=O)(=O)c2ccc([N+](=O)[O-])cc2)C1)N1CCCCC1 (stereo not given),3.89%
9,COc1cccc2cc(C(N)=O)/c(=N\NC(=O)c3ccccc3)oc12,-0.47%
10,Cc1ccccc1NC(=O)C1CCCN(C(=O)NCc2ccccc2)C1 (stereo not given),10.1%
11,COC(=O)C1=CN(c2ccc(F)c(F)c2)C=C(C(=O)OC)C1c1ccc([N+](=O)[O-])cc1,-1.25%
12,CC[C@H]1CN2CCc3cc(OC)c(OC)cc3[C@@H]2C[C@@H]1C[C@H]1NCCc2cc(OC)c(OC)cc21,17.4%
13,CCN1C(=O)/C(=C\N2CCOCC2)SC1=S,-9.93%
14,O=S(=O)(CCc1nc2ccccc2o1)c1ccc(Cl)cc1,-9.37%
15,O=C(c1cc(C(=O)N2CCN(c3ccc(F)cc3)CC2)cc([N+](=O)[O-])c1)N1CCN(c2ccc(F)cc2)CC1,43.4% (active)
16,CCOC(=O)c1cnc(Nc2nc3ccccc3o2)nc1CSC(=S)N1CCCCC1,-5.51%
17,CN1CCC(OC(=O)COc2ccc(Cl)cc2Cl)CC1,-6%
18,CC(Sc1nc2c([nH]c3ccccc32)c(=O)n1C)c1ccccc1 (stereo not given),-0.13%
19,NC1=NC[C@@H](Cc2ccc(O)cc2)N1CC1CCCCC1,9.91%
20,CN=C1SC(CC(=O)Nc2ccc(C(=O)O)cc2)C(=O)N1C (stereo not given),1.69%
21,CC(C)N(Cc1ccccc1)C(=O)COC(=O)c1cnccn1,-8.35%
